# Results published in PubChem BioAssay.
# Calls of active or inactive are those of the source.
# Legend:
# Albumin (Bos taurus) = Albumin (Bos taurus) (UniProt P02769); test: compounds binding labelled BSA control protein – biochemical, small-molecule microarray, Alexa647 label, 635/667 nm fluorescence, artefact control for SMM control protein annotation, profiling panel (AID 1118); settings: BSA-A647 binding, fluorescence 635 nm, higher = more signal;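 note: score merges 667 nm emission intensity and signal-to-noise per printed compound spot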
# [1] = probe aXIP binding to arrayed compounds – biochemical, NeuroSMM set, 635/667 nm fluorescence, primary screen (AID 1119); settings: small-molecule microarray, higher = more signal, called active from +8 up or from −8 down;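 note: probe is the protein aXip251-270 applied at 1 µg/mL to compound-printed slides; binding of probe to printed compounds measured as 667 nm fluorescence plus signal to noise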
# [2] = probe aNOTCH3 binding on compound microarray – biochemical, small-molecule microarray, 635/667 nm fluorescence, primary screen (AID 1120); settings: higher = more signal;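 note: probe is a biotin-tagged antibody raised against NOTCH3 rather than NOTCH3 protein; score merges spot fluorescence near 667 nm with spot signal to noise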
# [3] = probe aNOTCH2 binding on compound microarray – biochemical, small-molecule microarray, 635/667 nm fluorescence, primary screen (AID 1121); settings: higher = more signal;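 note: score merges feature fluorescence read at 667 nm with its signal to noise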
# [4] = target: Carbonic anhydrase 2 (Homo sapiens) (UniProt P00918); test: compounds binding carbonic anhydrase 2 – biochemical, small-molecule microarray, Alexa647-labelled CAII, profiling panel (AID 1122); settings: CAII-A647 binding fluorescence, higher = more signal
# [5] = COS7 lysate on small-molecule microarray, probe aHis, 635 nm (AID 1123); settings: COS7 cell lysate, fluorescence, higher = more signal;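 note: z-score combines 667nm fluorescence intensity with signal-to-noise per printed compound spot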
# [6] = probe aLAP1 signal on lysate-treated microarray – cell lysate, small-molecule microarray, COS7 lysate, primary screen (AID 1124); settings: probe aLAP1, fluorescence, higher = more signal;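 note: lysate comes from COS7 cells expressing LAP1 and is applied at 0.3 µg/mL; score merges spot fluorescence near 667 nm with signal-to-noise over triplicate slides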
# Sam68 (KHDRBS1) = test: compounds binding KHDRBS1 protein – biochemical, small-molecule microarray, 635 nm fluorescence, primary screen (AID 1125); settings: higher = more signal;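 note: score merges 667 nm channel intensity with signal to noise over triplicate slides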
# [7] = system: Chordin-like protein 2 (CHRDL2); test: compounds binding chordin-like 2 – biochemical, small-molecule microarray, 635 nm fluorescence, primary screen (AID 1126); settings: fluorescence 635 nm, higher = more signal;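 note: printed compound slides probed with Chrdl2 protein at 4 µg/mL for 1 h at 4 C; score merges 667 nm emission intensity with signal to noise over three replicate slides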
# [8] = target: Concanavalin-A (Canavalia ensiformis) (UniProt P02866); test: compounds binding concanavalin A lectin – biochemical, small-molecule microarray, Alexa647 label, 635 nm, artefact control for SMM control protein annotation, primary screen (AID 1127); settings: ConA-A647 binding fluorescence, higher = more signal;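 note: z combines 667 nm emission intensity with signal-to-noise across three replicate slides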
# [9] = compounds binding Alexa647 anti-His antibody – biochemical, small-molecule microarray, 635 nm fluorescence, artefact control for SMM control protein annotation, primary screen (AID 1128); settings: higher = more signal;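 note: score merges feature fluorescence with signal-to-noise for each printed compound spot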
# [10] = system: Human papillomavirus type 1a E7 protein (residues 1-88); test: HPV1a E7 small-molecule binders, primary screen, biochemical, small-molecule microarray, residues 1-88, 635 nm (AID 1129); settings: small-molecule microarray binding, fluorescence 635 nm; higher = more signal
# [11] = target: Focal adhesion kinase 1 (Homo sapiens) (UniProt Q05397); test: PTK2 protein binding on printed compound slides – biochemical, small-molecule microarray, 635/667 nm fluorescence, BSA, DTT, primary screen (AID 1130); settings: 635 nm fluorescence, higher = more signal;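 note: composite of spot emission at 667 nm and signal to noise over triplicate slides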
# [12] = system: Fibrinogen (Alexa647-labelled); test: Alexa647-fibrinogen binding to printed small molecules – biochemical, small-molecule microarray, 635/667 nm fluorescence, artefact control for SMM control-protein annotation, profiling panel (AID 1131); settings: fibrinogen-A647 binding fluorescence, higher = more signal;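 note: z-score merges 667 nm fluorescence with per-spot signal-to-noise over triplicate slides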
# [13] = target: Follistatin (Homo sapiens) (UniProt P19883); test: FST protein binding to printed compounds – biochemical, small-molecule microarray, 635/667 nm fluorescence, primary screen (AID 1132); settings: 635 nm fluorescence, higher = more signal
# [14] = target: Fibroblast growth factor 2 (Homo sapiens) (UniProt P09038); test: basic fibroblast growth factor binding to printed compounds – biochemical, small-molecule microarray, 635/667 nm fluorescence, primary screen (AID 1133); settings: FGF2, fluorescence 635/667, higher = more signal
# [15] = JC-1 mitochondrial potential readout, lung cancer cells – cell-based, A549, JC-1 fluorescence, basal, 24 h, 100 nL, profiling panel (AID 1138); settings: higher = more signal;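 note: A549 lung adenocarcinoma cells under basal conditions with no added stimulus; test concentration not given here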
# Lefty1 = Lefty1 protein binding to printed compounds – biochemical, small-molecule microarray, 635/667 nm fluorescence, primary screen (AID 1139); settings: fluorescence 635/667, higher = more signal
# [16] = system: wheat germ agglutinin (Triticum aestivum), Alexa647-labelled; test: Alexa647-WGA lectin binding to printed small molecules – biochemical, small-molecule microarray, 635/667 nm fluorescence, artefact control for SMM control-protein annotation, profiling panel (AID 1140); settings: WGA-A647 binding, 635 nm fluorescence, higher = more signal;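 note: score merges 667 nm feature emission with signal to noise over triplicate slides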
# [17] = target: Luciferin 4-monooxygenase (Photinus pyralis) (UniProt P08659); test: inhibition of purified Photinus pyralis luciferase – biochemical, luminescence, purified enzyme, 2006 set, primary screen (AID 1141); settings: purified firefly luciferase, SteadyGlo luminescence, 30 min; higher = more signal, called active from +8 up or from −8 down;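 note: cell-free assay with purified firefly luciferase at 100 ng per well in PBS; test concentration not given here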
# Luciferin 4-monooxygenase (Photinus pyralis), sequence (P08659 whole entry, looked up): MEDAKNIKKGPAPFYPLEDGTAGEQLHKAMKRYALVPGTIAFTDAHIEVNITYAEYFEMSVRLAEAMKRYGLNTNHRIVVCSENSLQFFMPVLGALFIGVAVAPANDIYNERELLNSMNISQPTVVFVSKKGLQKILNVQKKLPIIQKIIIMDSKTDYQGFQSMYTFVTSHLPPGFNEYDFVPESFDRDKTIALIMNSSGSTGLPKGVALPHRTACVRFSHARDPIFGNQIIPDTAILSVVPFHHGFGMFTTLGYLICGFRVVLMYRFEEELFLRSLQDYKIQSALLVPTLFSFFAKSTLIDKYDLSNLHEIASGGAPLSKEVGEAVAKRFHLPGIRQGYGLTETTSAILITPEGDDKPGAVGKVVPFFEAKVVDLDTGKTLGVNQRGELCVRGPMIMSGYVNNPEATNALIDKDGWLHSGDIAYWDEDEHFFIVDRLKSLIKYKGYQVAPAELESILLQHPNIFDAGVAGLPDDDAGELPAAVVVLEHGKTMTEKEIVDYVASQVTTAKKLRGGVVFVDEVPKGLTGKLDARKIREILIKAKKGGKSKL
# Follistatin (Homo sapiens), sequence (P19883 whole entry, looked up): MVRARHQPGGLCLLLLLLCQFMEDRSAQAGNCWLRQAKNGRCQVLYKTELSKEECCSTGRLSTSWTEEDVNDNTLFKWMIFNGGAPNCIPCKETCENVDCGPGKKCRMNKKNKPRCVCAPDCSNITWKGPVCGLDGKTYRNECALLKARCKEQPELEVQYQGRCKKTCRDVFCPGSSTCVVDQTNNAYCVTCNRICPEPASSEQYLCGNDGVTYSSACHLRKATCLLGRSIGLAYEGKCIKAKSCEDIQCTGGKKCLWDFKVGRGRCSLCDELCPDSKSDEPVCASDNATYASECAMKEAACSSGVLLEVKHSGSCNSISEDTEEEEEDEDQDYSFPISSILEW
# Concanavalin-A (Canavalia ensiformis), sequence (P02866 whole entry, looked up): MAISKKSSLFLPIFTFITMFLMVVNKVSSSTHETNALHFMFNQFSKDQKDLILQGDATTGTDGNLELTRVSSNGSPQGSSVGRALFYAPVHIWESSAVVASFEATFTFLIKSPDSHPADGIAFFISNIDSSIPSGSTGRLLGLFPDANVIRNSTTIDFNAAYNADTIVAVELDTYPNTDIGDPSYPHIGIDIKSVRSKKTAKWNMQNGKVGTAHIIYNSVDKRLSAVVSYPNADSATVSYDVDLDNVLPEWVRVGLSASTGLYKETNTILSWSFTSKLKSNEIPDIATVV
# Albumin (Bos taurus), sequence (P02769 whole entry, looked up): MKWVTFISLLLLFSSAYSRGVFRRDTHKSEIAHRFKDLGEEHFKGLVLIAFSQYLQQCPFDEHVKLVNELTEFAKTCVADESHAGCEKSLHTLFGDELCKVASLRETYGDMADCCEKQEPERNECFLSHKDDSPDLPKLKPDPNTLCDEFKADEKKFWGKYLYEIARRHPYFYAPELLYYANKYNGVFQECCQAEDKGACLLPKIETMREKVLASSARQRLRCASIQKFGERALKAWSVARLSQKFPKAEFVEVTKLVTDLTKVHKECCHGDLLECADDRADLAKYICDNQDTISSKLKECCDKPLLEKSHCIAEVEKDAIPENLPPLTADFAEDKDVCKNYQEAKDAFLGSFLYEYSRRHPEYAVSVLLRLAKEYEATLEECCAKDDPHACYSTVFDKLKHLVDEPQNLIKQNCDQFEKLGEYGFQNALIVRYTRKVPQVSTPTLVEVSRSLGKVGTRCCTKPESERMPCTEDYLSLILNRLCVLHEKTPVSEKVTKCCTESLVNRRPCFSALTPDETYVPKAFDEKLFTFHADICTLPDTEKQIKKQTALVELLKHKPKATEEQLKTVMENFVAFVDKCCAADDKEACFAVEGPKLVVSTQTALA
# Fibroblast growth factor 2 (Homo sapiens), sequence (P09038 whole entry, looked up): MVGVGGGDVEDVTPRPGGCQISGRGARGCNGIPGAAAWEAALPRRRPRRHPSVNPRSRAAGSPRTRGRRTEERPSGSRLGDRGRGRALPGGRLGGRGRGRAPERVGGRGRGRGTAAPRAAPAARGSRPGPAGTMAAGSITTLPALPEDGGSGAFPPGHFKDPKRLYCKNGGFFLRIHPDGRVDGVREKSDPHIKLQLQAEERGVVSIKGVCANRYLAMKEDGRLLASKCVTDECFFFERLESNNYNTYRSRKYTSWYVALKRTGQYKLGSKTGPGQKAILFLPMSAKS
# Focal adhesion kinase 1 (Homo sapiens), sequence (Q05397 whole entry, looked up): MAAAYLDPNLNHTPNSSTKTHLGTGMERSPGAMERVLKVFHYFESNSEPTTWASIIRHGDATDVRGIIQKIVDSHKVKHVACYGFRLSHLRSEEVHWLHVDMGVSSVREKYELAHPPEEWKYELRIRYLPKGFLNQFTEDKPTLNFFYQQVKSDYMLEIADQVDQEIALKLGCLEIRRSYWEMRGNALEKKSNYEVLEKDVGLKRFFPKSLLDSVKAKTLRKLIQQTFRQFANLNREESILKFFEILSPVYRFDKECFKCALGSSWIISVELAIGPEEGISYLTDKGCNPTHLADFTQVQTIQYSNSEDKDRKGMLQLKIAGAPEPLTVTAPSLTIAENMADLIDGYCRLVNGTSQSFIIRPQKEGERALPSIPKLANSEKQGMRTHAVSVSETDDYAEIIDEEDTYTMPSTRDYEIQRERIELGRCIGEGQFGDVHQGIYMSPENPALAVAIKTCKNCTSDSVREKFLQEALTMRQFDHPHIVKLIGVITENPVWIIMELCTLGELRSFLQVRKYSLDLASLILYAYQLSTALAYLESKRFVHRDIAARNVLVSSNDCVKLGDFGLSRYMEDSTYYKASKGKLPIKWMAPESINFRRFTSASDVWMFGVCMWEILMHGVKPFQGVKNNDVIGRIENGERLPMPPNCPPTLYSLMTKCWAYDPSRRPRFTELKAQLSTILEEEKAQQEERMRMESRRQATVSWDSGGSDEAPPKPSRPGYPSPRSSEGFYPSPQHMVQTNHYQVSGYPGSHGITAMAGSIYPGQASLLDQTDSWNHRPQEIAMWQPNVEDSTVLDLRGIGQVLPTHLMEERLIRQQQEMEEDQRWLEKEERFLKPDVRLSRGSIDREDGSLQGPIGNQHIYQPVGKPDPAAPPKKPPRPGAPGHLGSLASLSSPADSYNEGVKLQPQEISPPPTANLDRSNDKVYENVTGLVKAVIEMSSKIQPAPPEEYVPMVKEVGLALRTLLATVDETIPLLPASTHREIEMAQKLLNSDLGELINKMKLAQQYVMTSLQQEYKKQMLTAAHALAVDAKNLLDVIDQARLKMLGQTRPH
Compound,composite z-score (Albumin (Bos taurus)),composite Z-score [1],composite z-score [2],composite z-score [3],composite z-score [4],composite z-score [5],composite z-score [6],composite z-score (Sam68 (KHDRBS1)),composite z-score [7],composite z-score [8],composite z-score [9],composite z-score [10],composite z-score [11],composite z-score [12],composite z-score [13],composite z-score [14],z-score [15],composite z-score (Lefty1),composite z-score [16],z-score [17]
COCCOC(=O)N1C(=O)[C@@]2(c3cc(C#Cc4ccc(OC)cc4)ccc31)[C@H](c1ccc(O)cc1)N1[C@H](c3ccccc3)[C@H](c3ccccc3)OC(=O)[C@H]1[C@@H]2C(=O)N1CCc2cc(OC)c(OC)cc2C1,0.595,0.536 (inactive),0.327,-0.0877,0.117,0.75,0.16,1.28,0.252,1.12,0.744,0.7,1.02,0.935,1.02,0.413,-0.734,0.785,0.555,0.644 (inactive)
COc1cc(COC(C)=O)ccc1OC(C)=O,-0.0355,-0.254 (inactive),0.397,-0.0304,-0.171,0.279,-0.184,0.624,0.558,0.733,-0.0364,0.262,0.661,0.0038,0.512,0.102,1.47,0.45,-0.155,-1.52 (inactive)
COCCOC(=O)N1C(=O)[C@@]2(c3ccccc31)[C@H](c1ccc(O)cc1)N1[C@H](c3ccccc3)[C@H](c3ccccc3)OC(=O)[C@H]1[C@@H]2C(=O)Nc1nc2ccccc2s1,0.827,-0.434 (inactive),0.351,-0.0956,0.498,1.98,0.384,1.3,-0.172,1.2,1.97,1.17,0.475,0.961,0.695,0.408,-2.42,0.259,1.14,-1.32 (inactive)
CC(C)C[C@@H]1NC(=O)[C@@H]2C[C@H](C(=O)NCc3ccc(F)cc3)[C@H](c3cccc(OCCO)c3)N2C1=O,-0.972,0.532 (inactive),-0.229,-0.166,0.549,0.558,1.19,0.72,0.915,0.902,2.05,0.135,0.379,-0.373,1.47,1.46,1.87,0.616,-0.129,-0.976 (inactive)
C=C(/C(=C/C[C@H](OC(C)=O)c1ccccc1OCCO)c1cnc2ccccc2c1)C(C)C,0.0816,-0.323 (inactive),0.16,-0.102,0.722,0.202,-0.0507,0.461,0.384,0.922,-0.577,0.0336,0.119,-0.498,1.3,0.58,1.12,0.505,1.07,-1.14 (inactive)
CCC[C@@H]1C[C@@]1(CCC)[C@@H](NS(=O)(=O)c1cccc2cccnc12)c1ccc(Cl)cc1,0.659,-0.421 (inactive),0.0496,-0.106,0.457,1.81,-0.119,0.403,-0.955,0.492,0.265,1.06,0.249,0.285,0.0155,-1.68,2.3,-0.605,0.701,0.19 (inactive)
COC(=O)[C@@]1(CCC(=O)OC(C)(C)C)N=C(c2ccc(OCCCO)cc2)O[C@H]1c1ccccc1N=[N+]=[N-],0.373,0.455 (inactive),-0.076,-0.127,0.508,1.95,0.333,0.201,-0.436,0.721,0.421,1.17,0.723,0.942,1.24,0.0436,1.01,0.303,0.658,-7.29 (inactive)
CC(C)N1C(=O)[C@@]2(Cc3ccccc31)c1ccccc1C(=O)N(Cc1ccccc1Cl)[C@H]2c1ccc(CO)cc1,-0.594,0.203 (inactive),-0.321,-0.152,-0.154,-0.472,-0.289,-0.162,-0.465,0.0302,-0.145,-1.3,-0.236,-2.02,-1.17,-0.468,-0.176,-0.391,-0.0789,0.847 (inactive)
O=C1O[C@H](c2ccccc2)[C@H](c2ccccc2)N2[C@H]1[C@@H](C(=O)N1CCCCCCC1)[C@]1(C(=O)Nc3ccc(C#CC4=CCCCC4)cc31)[C@H]2c1ccc(OCCO)cc1,0.833,7.2 (inactive),2.11,1.05,0.837,3.66,1.3,1.25,1.48,1.15,2.15,1.26,3.18,0.9,1.49,0.833,-1.3,1.65,1.47,-1.2 (inactive)
CN(C)CCCC[C@@H]1NC(=O)[C@H]2C[C@@H](C(=O)NCCCCCCN)[C@@H](c3ccc(O)cc3)N2C1=O,0.887,0.37 (inactive),0.665,0.419,0.35,1.48,1.09,1.28,1.04,1.04,2.07,1.09,0.333,0.977,1.41,1.82,0.462,1.67,1.03,0.498 (inactive)
